PubChem BioAssay (NCI)
Compounds without any hit were thinned out: in the full panel of roughly 79,000, 15% have a hit. Unmarked numbers belong to inactive results. Activity calls are given as the source filed them. No stated cut-off is given here; in the data, active means growth inhibition above about 70%; inactive means the rest.

Tests used:
[1] = NCI Yeast Anticancer Drug Screen. Data for the rad50 strain (AID 155);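 further: 0% = growth of vehicle-only cultures of the same strain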; conditions: S. cerevisiae rad50 strain growth inhibition; at 50.0 µM; hits give high values
How it was run: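 Yeast carrying a defined DNA repair defect were exposed to test compounds, and growth was compared with vehicle-treated controls to give percent inhibition.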

[2] = NCI Yeast Anticancer Drug Screen. Data for the mec2-1 strain (AID 157); conditions: S. cerevisiae mec2-1 strain, at 50.0 µM, hits give high values
How it was run: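 Yeast mec2-1 mutant treated with compound. Readout: growth inhibition vs vehicle controls.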

[3] = NCI Yeast Anticancer Drug Screen. Data for the sgs1 mgt1 strain (AID 161);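 further: 0% = growth of cultures given vehicle only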; conditions: S. cerevisiae sgs1 mgt1 strain, at 50.0 µM, hits give high values
How it was run: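 Genetically altered yeast, compound exposure, growth inhibition relative to vehicle.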

[4] = NCI Yeast Anticancer Drug Screen. Data for the cln2 rad14 strain (AID 165);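 further: 0% = growth equal to vehicle treated cultures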; conditions: S. cerevisiae cln2 rad14 strain, at 50.0 µM, hits give high values
How it was run: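 cln2 rad14 yeast strain; compound exposure; growth inhibition read vs vehicle controls.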

[5] = NCI Yeast Anticancer Drug Screen. Data for the bub3 strain (AID 167); conditions: S. cerevisiae bub3 mutant strain, at 50.0 µM, hits give high values
How it was run: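 Compounds were applied to a genetically altered yeast strain carrying a cell-cycle control defect. Growth inhibition was scored against vehicle-treated controls.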

[6] = NCI Yeast Anticancer Drug Screen. Data for the mlh1 rad18 strain (AID 175); conditions: S. cerevisiae mlh1 rad18 strain growth inhibition; at 50.0 µM; hits give high values
How it was run: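 Yeast w/ defined DNA-repair lesions; compound exposure; growth vs vehicle controls → % inhibition.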

SMILES	growth inhibition [1]	growth inhibition [2]	growth inhibition [3]	growth inhibition [4]	growth inhibition [5]	growth inhibition [6]
ClC1=C(Cl)C2(Cl)C3C(CC4C3C3(Cl)C(Cl)=C(Cl)C4(Cl)C3(Cl)Cl)C1(Cl)C2(Cl)Cl (stereo not given)	-7.65%	-7.4%	-2.75%	-32.1%	0.15%	-9.9%
CCOC(=O)C1Cc2cc(C)c(C)cc2N(C)C1=O (stereo not given)	7.6%	-10.2%	5.9%	-22.5%	22.1%	-3.6%
CC1(C)COC(c2ccc(C(F)(F)F)cc2C(O)c2ccc3ccccc3c2)=N1 (stereo not given)	11.8%	-2.15%	3.8%	10.3%	-3.3%	10.3%
O=C(CNC(=O)c1ccccc1)NCS(=O)(=O)O	12.2%	-3.6%	19%	14.7%	19.2%	11.3%
CCOC(=O)CSC(=O)NCCCl	21.1%	-0.5%	-2.8%	8.45%	17.6%	9.1%
O=S(Cc1cnc2ccccc2c1)c1nc2ccccc2nc1-c1cccs1 (stereo not given)	-10.2%	-28.8%	-20.7%	-11%	-8.4%	-11.7%
CCCCCCCCCCCCSC(=O)CCC(=O)O	-49.5%	-11.9%	13.8%	-29.9%	1.85%	10.1%
Cc1cc(C(=O)O)c(C(=O)O)c(=O)[nH]1	0.6%	5.8%	0.3%	7.1%	-1.05%	-13.9%
O=C(CC1=Nc2nnc(-c3nnc4n3C(=O)C(CC(=O)C3CC3)=N4)n2C1=O)C1CC1	-10%	2.95%	-5.25%	-16.6%	-4.8%	-3.8%
O=C(Nc1ccc(N=C=S)cc1Cl)c1ccc2ccccc2c1O	15.6%	14.3%	6.75%	12.6%	4.05%	8.25%
COc1c(OCC(O)CN2CCCCC2)c2c(C)coc2c2ccoc12 (stereo not given)	34.5%	18.6%	16.1%	9.25%	4.15%	23.1%
Cc1ccc2c(c1)nc(N)n[n+]2[O-]	2.85%	-14.7%	-3.4%	3.25%	-8.95%	-39.5%
CC(O)CN1c2ccccc2Sc2ccccc21 (stereo not given)	-17.4%	-13.7%	-13.2%	-18.2%	-13.8%	7.55%
CCOC(=O)C1=C(C)N(NC(N)=O)C2(O)CCCC(=O)C12C (stereo not given)	5.35%	-0.45%	0.65%	-52.2%	-3.8%	2.2%
Cn1cc(NC(=O)c2cc(NC(=O)CCCCCC(=O)Nc3cc(C(=O)Nc4cc(C(=O)NCCC(=N)N)n(C)c4)n(C)c3)cn2C)cc1C(=O)NCCC(=N)N	-14.1%	-14.9%	-17.6%	-1.35%	-24.4%	-3.6%
O=C(O)CSc1cc(Br)c(Br)cc1C(=O)O	6.05%	-11.3%	-0.85%	9.5%	9.8%	-15.9%
CC(=O)CC(=O)NCc1ccccc1	10.7%	-15.9%	25%	17.2%	1.55%	5.15%
COc1cc(C2c3cc4c(cc3OC(N3CCCCC3)C2C)OCO4)cc(OC)c1O (stereo not given)	1.45%	-14.3%	-14.3%	6.95%	-18.5%	-9.25%
CN1C(=O)CC2C(=O)N(Cc3ccccc3)C(=O)C2C1=O (stereo not given)	14%	-4%	-0.8%	11.6%	1.3%	-2.85%
O=C(O)C1CCCCC1C(=O)O.[NH-]C1CCC1.[NH2-].[Pt+2] (stereo not given)	99.2% (active)	99.3% (active)	99.4% (active)	99.3% (active)	99% (active)	99.1% (active)
